The results in this text go back to PubChem BioAssay (NCATS).

Results filed as inconclusive are left out. Unmarked numbers belong to inactive results. The source made the active and inactive calls. Calls come from the whole dose curve; tested in HEK293 reporter line.
% is set by controls: 0 for no effect and ±100 for the full control effect; potency is the fitted concentration of half-maximal effect.

The test in a line: qHTS for Inhibitors of the Functional Ribonucleoprotein Complex (vRNP) of Lymphocytic Choriomeningitis Arenaviruses (LCMV): Viability assay - alamar blue signal for LCMV Primary Screen (AID 1347085). Note: nearly all actives have a fitted effect of over 80% in size. As to conditions: alamar blue viability counter-screen, LCMV vRNP screen cells; series mostly up to 57.5 µM; activity change, negative = lower viability: at the top concentration. A general note: qHTS replaces the single test concentration by a dilution series.
`C/C=C(/C)C(=O)OC(C)(C)[C@@H]1Cc2c(ccc3ccc(=O)oc23)O1`: the “activity change, negative = lower viability” value is -73.8%.

Turning to `C=C1[C@@H](OC(C)=O)CC[C@]2(C)[C@@H]1C[C@@H]1C[C@H](OC(C)=O)C(C)=C([C@@H](OC(C)=O)[C@@H]2OC(C)=O)C1(C)C`, the “activity change, negative = lower viability” value was 13.4%.

With `COc1cccc2c(=O)c3ccoc3n(C)c12`, the “activity change, negative = lower viability” value was -8.76%.

Turning to `COc1cc2c(c(OC)c1OC)-c1c(cc3c(c1OC)OCO3)CC(C)C(C)(O)C2OC(=O)c1ccccc1` (stereo not given), the “activity change, negative = lower viability” value was 4.32% [at 24.7 µM].

Take `C/C=C1\CN2[C@H]3C[C@@]45c6ccccc6N(C)[C@H]4[C@@H]2CC1C3[C@H]5O` (stereo not given in full): the “activity change, negative = lower viability” value is -6.79%.

In the case of `c1ccc(-c2ccncc2)cc1`, the “activity change, negative = lower viability” value was 3.51%.

As to `C=C(C)C(COc1c2occc2cc2ccc(=O)oc12)OC(C)(C)C(O)COc1c2occc2cc2ccc(=O)oc12` (stereo not given), the “activity change, negative = lower viability” value is 8.2%.

Take `Cc1nc(Nc2n[nH]c3c2CN(C(=O)N[C@H](CN(C)C)c2ccccc2)C3(C)C)c2sccc2n1`: the Potency was 0.0968 µM (active).

On to `CC(C)(O)CC[C@@H](O)[C@](C)(O)C1CC[C@@]2(O)C3=CC(=O)[C@]4(O)C[C@@H](O)[C@@H](O)C[C@]4(C)C3CC[C@]12C` (stereo not given in full), for which the “activity change, negative = lower viability” value was 0.841%.

On to `COC(=O)C(O)C(O)(CCC(C)C)C(=O)OC1C(OC)=CC23CCCN2CCc2cc4c(cc2C13)OCO4` (stereo not given), for which the “activity change, negative = lower viability” value is -148%.

For `Oc1cc(O)cc(-c2cc3ccc(O)cc3o2)c1`, the “activity change, negative = lower viability” value was -4.9%.

As to `COc1cc2c(c(OC)c1OC)-c1c(cc3c(c1OC)OCO3)C1OC2[C@@H](C)[C@H]1C` (stereo not given in full), the “activity change, negative = lower viability” value was -2.83%.

On to `CC1(C)C2CC1[C@@](C)(O)[C@H](O)C2` (stereo not given in full), for which the “activity change, negative = lower viability” value was 10.6%.

Consider `COc1cc(C)c(C(=O)Oc2cc(C)c(C(=O)O)c(O)c2C)c(O)c1C(=O)O`, for which the “activity change, negative = lower viability” value was 33.5%.

Take `COc1cc(OC)c2c(c1)C(=O)OC2`: the “activity change, negative = lower viability” value is -8.46%.

`CC1=C(C=O)C(C)(C)CCC1`: the “activity change, negative = lower viability” value was -4.42% [at 115 µM].

In the case of `CCCCCCCCO[C@@H]1O[C@H](CO)[C@@H](O)[C@H](O)[C@H]1O`, the “activity change, negative = lower viability” value is 17% [at 115 µM].

On to `CC(C)C(=O)COc1c2occc2cc2ccc(=O)oc12`, for which the “activity change, negative = lower viability” value was 4.43%.

On to `Nc1nc2c(ncn2[C@@H]2O[C@H](COP(=O)(O)OP(=O)(O)OP(=O)(O)O)[C@@H](O)C2O)c(=O)[nH]1` (stereo not given in full), for which the “activity change, negative = lower viability” value was 11.4%.

With `CC12CCC(=O)C=C1C(F)CC1C2C(O)CC2(C)C1CCC2(O)C(=O)CO` (stereo not given), the “activity change, negative = lower viability” value is 12.2%.

Consider `C=C(C)[C@@H]1CCC2=CC(=O)C[C@@H](C)[C@]2(C)C1`, for which the “activity change, negative = lower viability” value was 21.7% [at 115 µM].

Consider `C[C@H]1CC2C3CCC4=CC(=O)C=C[C@]4(C)[C@@]3(Cl)[C@@H](O)C[C@]2(C)[C@@]1(O)C(=O)CO` (stereo not given in full), for which the “activity change, negative = lower viability” value was 4.12%.

Take `CC1CCC(=O)O1` (stereo not given): the “activity change, negative = lower viability” value is 7.12% [at 115 µM].

In the case of `COc1ccc2c(c1)c(=O)cc(-c1ccccc1)n2C`, the “activity change, negative = lower viability” value was -11.1%.

On to `CSc1c(Cl)c(Cl)c(Cl)c(Cl)c1Cl`, for which the “activity change, negative = lower viability” value is 23.5% [at 115 µM].

Regarding `Cc1cccc2c3c(ccc12)C1=C(C(=O)C3=O)[C@@H](C)CO1`, the “activity change, negative = lower viability” value was 5.18%.

For `O=C(CCCCO)CCCCCCCC[C@H]1N[C@H](CO)[C@H](O)[C@@H]1O[C@@H]1O[C@H](CO)[C@@H](O)[C@H](O)[C@H]1O`, the “activity change, negative = lower viability” value is 4.2%.

Take `O=C(O)CCC/C=C\C/C=C\C=C\[C@@H](O)C/C=C\CCCCCO`: the activity change, negative = lower viability was 9.51% [at 0.757 µM].

`CCCCCC/C=C/C=O`: the “activity change, negative = lower viability” value is 9.02% [at 115 µM].

As for `CCCCCCC[C@@H](C/C=C/CCC(=O)N(C)C/C(=C/Cl)C/C(=C\C(=O)N1CC(OC)=CC1=O)OC)OC`, the “activity change, negative = lower viability” value was -19.6%.

Turning to `O=c1c(-c2ccc(O)cc2)coc2cc(OC3OC(CO)C(O)C(O)C3O)ccc12` (stereo not given), the “activity change, negative = lower viability” value was 9.38%.

For the molecule `COC(/C=C(\C)CCC=C(C)C)OC`, the “activity change, negative = lower viability” value is 6.46% [at 115 µM].

In the case of `Cn1cnc2c(ncn2[C@@H]2O[C@H](CO)[C@@H](O)[C@H]2O)c1=N`, the “activity change, negative = lower viability” value is 6.08%.

Turning to `COc1c(C)c2c(c(O)c1CC=C(C)CCC(=O)OCCN1CCOCC1)C(=O)OC2`, the Potency is 12.2 µM (active).

For the molecule `Nc1ncnc2c1ncn2[C@H]1O[C@H](CO)[C@@H](O)[C@@H]1O`, the “activity change, negative = lower viability” value is 25.4% [at 24.7 µM].

Take `C/C=C(/CC[C@@H](C)[C@H]1CC[C@H]2C3=CC[C@H]4[C@H](C)[C@@H](O)CC[C@]4(C)[C@H]3CC[C@]12C)C(C)C`: the “activity change, negative = lower viability” value is 3.23%.

Take `COc1cc2c(c3oc(-c4ccccc4)cc(=O)c13)C=CC(C)(C)O2`: the “activity change, negative = lower viability” value was 11.3%.

Consider `C[C@@H]1C(=O)CC2C(C)(C)CCC[C@]2(C)[C@@]1(O)CCc1ccoc1` (stereo not given in full), for which the “activity change, negative = lower viability” value is 6.14%.

On to `O=C(/C=C/c1ccccc1)NCCc1cnc[nH]1`, for which the “activity change, negative = lower viability” value was -0.414%.

For the molecule `CC(C)(O)Cn1c(NC(=O)c2ccc(-c3cn[nH]c3)s2)nc2cc(CN3CCOCC3)ccc21`, the Potency was 4.32 µM (active).
